# ± gives the standard deviation.
# System: RAW-Dual (murine macrophage reporter line)
# Test: IRF reporter (Lucia luciferase) activity fold change vs agonist alone; higher = enhanced IRF activity
# Details: modulator concentration 10 µM; agonist: LPS 0.1 ug/mL
# Summary of the method: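 In 384-well plates holding 50 000 RAW-Dual murine macrophage reporter cells per well, compound at 10 μM final was pre-incubated for 1 hour at 37 °C, after which a PRR agonist was added overnight. Supernatant SEAP read with QUANTI-Blue at 620 nm absorbance reported NF-κB, and Lucia luciferase read with QUANTI-Luc luminescence reported IRF. Fold change values come from dividing each reporter signal by the mean of agonist-only control wells on the same plate, averaged over replicate plates with propagated errors.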
row,SMILES,IRF reporter
1,CN1CCN(c2ccc(-c3cccc(NC(=O)COc4ccc(Cl)cc4Cl)c3)nn2)CC1,1.16 ± 0.18
2,O=C(CCN1C(=O)c2cccc([N+](=O)[O-])c2C1=O)Nc1ccc(Cl)cc1,1.4 ± 0.16
3,N#CCCC1(CCC#N)S(=O)(=O)CC(c2ccc(Cl)cc2)CS1(=O)=O,1.26 ± 0.087
4,Fc1ccc(Nc2nc(NN=Cc3ccc(Cl)cc3)nc(N3CCCCC3)n2)cc1,1.14 ± 0.12
5,CC(C)(C)C1CCC(OC(=O)CCC(=O)O)CC1 (stereo not given),1.32 ± 0.21
6,Fc1ccccc1C=NNc1nc(-c2ccccc2)cc(-c2ccccc2)n1,1.14 ± 0.15
7,NC(=O)c1ccc(N2CCOCC2)c([N+](=O)[O-])c1,1.02 ± 0.05
8,O=C(NCC1CCCO1)c1[nH]nnc1-c1ccc(F)cc1 (stereo not given),1.03 ± 0.048
9,COC(=O)C1=CN(CC2CCCO2)C=C(C(=O)OC)C1c1cccc(Cl)c1 (stereo not given),1.17 ± 0.069
10,COc1ccc(CCn2c(C)c(C)n3c4c(=O)n(CCC(C)C)c(=O)n(C)c4nc23)cc1OC,1.37 ± 0.24
11,CC1(C)NC(=O)N(c2ccc([N+](=O)[O-])c(C(F)(F)F)c2)C1=O,1.17 ± 0.21
12,O=C(Nc1nc2cccc(-c3ccc(CN4CCS(=O)(=O)CC4)cc3)n2n1)C1CC1,0.851 ± 0.2
13,COc1ccc2cc(Br)ccc2c1CC(N)=O,1.07 ± 0.072
14,Cc1sc2ncnc(Nc3ccc(F)cc3)c2c1C,0.935 ± 0.19
15,CC1CCN(c2cc(N3CCNCC3)ncn2)CC1,1.11 ± 0.17
16,Oc1cccc(C=Nc2ccc(N=Cc3cccc(O)c3O)cc2)c1O,0.93 ± 0.2
17,C=C1CCC2C(C)(CO)C(O)CCC2(C)C1CC=C1C(=O)OCC1O (stereo not given),2.13 ± 0.35
18,COC1CCN(C2CCN(S(=O)(=O)c3ccccc3)CC2)CC1,1.08 ± 0.14
19,CC(NCCc1c[nH]c2ccccc12)=C1C(=O)c2ccccc2C1=O,0.989 ± 0.033
20,Cc1c(Cl)cccc1S(=O)(=O)NCc1ccnc(N2CCCC2=O)c1,1.07 ± 0.079

row,SMILES,IRF reporter
1,CN(C)C/C=C/C(=O)Nc1cc2c(Nc3ccc(F)c(Cl)c3)ncnc2cc1O[C@H]1CCOC1.O=C(O)/C=C\C(=O)O.O=C(O)/C=C\C(=O)O,0.795 ± 0.17
2,CCCOc1cccc(C(=O)Nc2cccc(S(N)(=O)=O)c2)c1,1.39 ± 0.14
3,Cc1ccc2[nH]c3nc(NN)nnc3c2c1,0.998 ± 0.077
4,CCN(CC)S(=O)(=O)c1ccc(C(=O)Nc2cc(C)nn2-c2nc(C)c(C)c(=O)[nH]2)cc1,0.957 ± 0.099
5,Cc1cc(C)n2nc(C(=O)NN=Cc3ccc(N(C)C)cc3)nc2n1,1.37 ± 0.11
6,Cc1ccc(CSCCNC(=O)CN(c2cccc(C)c2)S(C)(=O)=O)cc1,1.44 ± 0.2
7,CC1CCc2cc(F)cc3c(=O)c(C(=O)O)cn1c23 (stereo not given),0.872 ± 0.031
8,CN1C2CCCC1CC(NC(=O)c1nn(C)c3ccccc13)C2.Cl (stereo not given),1.13 ± 0.16
9,O=C(CCc1ccc(O)cc1)c1c(O)cc(O)cc1O,1.03 ± 0.12
10,COc1ccc(-n2cnc3cc(NC(C)=O)ccc32)cc1,1.19 ± 0.15
11,NC(=O)c1ncn([C@@H]2O[C@H](CO)[C@@H](O)[C@H]2O)n1,1.66 ± 0.22
12,O=c1[nH]c(NN=Cc2c3ccccc3cc3ccccc23)nc2ccccc12,1.82 ± 0.16
13,COc1ccc(C(=O)N2CC(n3cc(CN4CCCC4=O)nn3)C2)cc1F,1.01 ± 0.067
14,CCOC(=O)c1cc(-c2ccccc2)sc1NC(=O)C(C)(C)C,1.3 ± 0.093
15,O=C(O)CC(C(=O)O)N1C(=O)C(=C2C(=O)Nc3ccc(Br)cc32)SC1=S (stereo not given),1.24 ± 0.15
16,N#Cc1nc(-c2ccc(COc3ccccc3)o2)oc1N1CCCCC1,1.53 ± 0.1
17,NC(N)=NN=Cc1ccc(OS(=O)(=O)c2ccccc2)cc1,0.93 ± 0.058
18,CC(C)OC(=O)c1c(NC(=O)C2CC=CCC2C(=O)O)sc2c1CCCC2 (stereo not given),1.29 ± 0.18
19,CCOC(C#CCN(CC)CC)(c1ccccc1)c1ccccc1.Cl,0.813 ± 0.054
20,CCN(CC)C(=O)N1CCN(C)CC1 [Prestw-284],1.41 ± 0.24

# Source: the supplement of paper PMC10646978
